Compound activity deposited in PubChem BioAssay by The Scripps Research Institute Molecular Screening Center.
A selection: hits, their analogues and other compounds. The true share with any hit is near 1.9%.
PME-1 inh – PME-1 (human) inhibition; Q9Y570; recombinant PME-1, FP-Rh probe fluorescence polarization; inhibition, % at 5.9 µM; 0.53% of 320,000 active; AID 2130;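 active = inhibition above the campaign mean of all compounds plus 3 SD, cut at about 26% in these data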;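 also: competitive labeling of PME-1 active site by serine hydrolase directed probe; inhibitors block probe labeling so polarization falls and inhibition rises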
Target sequence (Q9Y570 whole entry, looked up): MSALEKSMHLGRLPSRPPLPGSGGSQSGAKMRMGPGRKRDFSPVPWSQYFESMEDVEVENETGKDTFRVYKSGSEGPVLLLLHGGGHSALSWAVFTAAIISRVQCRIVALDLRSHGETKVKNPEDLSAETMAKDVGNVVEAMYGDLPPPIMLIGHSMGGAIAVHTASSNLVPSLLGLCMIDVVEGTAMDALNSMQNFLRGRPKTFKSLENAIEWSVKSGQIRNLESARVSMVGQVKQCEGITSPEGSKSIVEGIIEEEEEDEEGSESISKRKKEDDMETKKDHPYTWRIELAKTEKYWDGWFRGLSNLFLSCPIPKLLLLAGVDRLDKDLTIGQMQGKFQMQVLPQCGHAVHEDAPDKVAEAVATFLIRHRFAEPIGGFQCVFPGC
LYPLA1 counter – LYPLA1 (human) inhibition in PME1 counter-screen | O75608 | recombinant LYPLA1, FP-Rh probe fluorescence polarization | inhibition, % at 5.9 µM | 0.16% of 320,000 active | AID 2174;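 active = inhibition above the mean of all tested compounds plus 3 SD, set per campaign, cut at about 14% in these data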;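 also: inhibitors block serine hydrolase probe labeling of LYPLA1 so polarization falls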
Target sequence (O75608 whole entry, looked up): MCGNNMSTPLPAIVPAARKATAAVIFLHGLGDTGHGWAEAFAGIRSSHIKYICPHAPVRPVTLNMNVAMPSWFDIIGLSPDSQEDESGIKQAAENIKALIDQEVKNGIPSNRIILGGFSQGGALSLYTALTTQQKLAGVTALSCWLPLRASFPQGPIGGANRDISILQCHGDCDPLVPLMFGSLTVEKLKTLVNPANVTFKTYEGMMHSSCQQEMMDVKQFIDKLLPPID
LYPLA2 inh – blocks human lysophospholipase 2, a PME1 counter-screen; inhibition, % at 5.9 µM; 0.38% of 320,000 active; recombinant LYPLA2, FP-Rh probe fluorescence polarization; O95372; AID 2177;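 active = inhibition above the screen-wide mean plus 3 SD, limit set per campaign, cut at about 26% in these data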
Fam108B counter – Fam108B inhibition, counter-screen for RBBP9 inhibitors; inhibition, % at 9.51 µM; recombinant Fam108B, FP-Rh probe fluorescence polarization; 0.33% of 300,000 active;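 active = inhibition above the screen mean inhibition plus 3 SD, computed separately per campaign, cut at about 18% in these data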;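 also: inhibitors lower polarization as less probe binds the enzyme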
GSTO1 inh – blocks human GSTO1 in RBBP9 counter-screen | P78417 | recombinant GSTO1, activity-based probe fluorescence polarization | inhibition, % at 5.96 µM | 1.1% of 300,000 active;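 active = inhibition above the campaign mean inhibition plus 3 SD, cut at about 35% in these data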
PREPL inh – inhibits the human prolyl oligopeptidase-like enzyme. Q4J6C6. recombinant PREPL, fluorescence polarization activity-based probe. inhibition, % at 5.96 µM. 0.68% of 320,000 active. AID 2751; in the data active = inhibition above about 43%
Fam108b inh conf – confirmation of mouse Fam108b serine hydrolase inhibitors; shares compounds with Fam108B counter; recombinant Fam108b, FP-Rh probe fluorescence polarization; inhibition, % at 9.51 µM; 44% of 930 active; AID 1978;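 active = inhibition above a limit from the primary screen, the mean over all compounds plus 3 SD, cut at about 19% in these data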;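 also: inhibitors free the probe so polarization falls as inhibition rises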
Fam108b inh – inhibits mouse Fam108b in gel-based ABPP. inhibition, % at 20 µM. shares compounds with Fam108B counter. 44% of 260 active. recombinant Fam108b, fluorophosphonate probe; in the data active = inhibition above about 40%
Of the large screens only hits and unclear results are named; the others gave an inactive call (follow-up assays come after a bar, where shown).

CC(C)(C)c1nc2scc(-c3ccc(Cl)cc3)c2c(=O)o1	Fam108B counter 21 | Fam108b inh conf 19
O=C(NCC1CC1)c1ccc(Nc2nc3ccc(Br)cc3[nH]2)cc1	Fam108B counter 19.2 | Fam108b inh conf 47.6 | Fam108b inh 75.0
CCCCn1c(=O)nc2n(-c3ccc(OC)cc3)c3ccccc3cc-2c1=O	Fam108B counter 42 | Fam108b inh conf inactive
Cc1[nH]c2ccccc2c1C(c1ccncc1)N1CCN(c2ccccc2F)CC1 (stereo not given)	none
O=C(NC(=S)Nc1cccc(Cl)c1Cl)C1CC1	none
Oc1ccc(Cl)cc1CNc1cccc2cccnc12	Fam108B counter 21, GSTO1 inh 35 | Fam108b inh conf inactive
COC(=O)c1ccc(Cn2nnc3c(=O)[nH]c(C4CCCN(S(=O)(=O)c5ccccc5Cl)C4)nc32)cc1 (stereo not given)	none
O=C(Nc1ccc(Cl)c(Cl)c1)Nc1ccccc1O	Fam108B counter 19.7 | Fam108b inh conf inactive
CCC(CO)Oc1cc(NCc2ccccc2)c2ncn(C(C)C)c2c1 (stereo not given)	none (no result: PME-1 inh, LYPLA1 counter, LYPLA2 inh, Fam108B counter, GSTO1 inh)
Clc1ccc2[nH]c3c(c2c1)CCc1cn[nH]c1-3	PME-1 inh 39.8, Fam108B counter 22.1 | Fam108b inh conf inactive
O=C(Cn1cc(C(F)(F)F)ccc1=O)NCCc1ccc(Cl)cc1Cl	none
Nc1[nH]n(-c2ccccc2)c(=O)c1N=Nc1ccc2ncsc2c1	PME-1 inh 36, Fam108B counter 20 | Fam108b inh conf inactive
Nc1nnn(CC(=O)N/N=C/c2ccccc2Cl)n1	none
CCc1cccc2cc3c(N)c(C(=O)Nc4ccc(S(=O)(=O)N5CCCC5)cc4)sc3nc12	PME-1 inh 38, Fam108B counter 54 | Fam108b inh conf inactive
c1coc(C2Nc3cccc4cccc(c34)N2)c1	Fam108B counter 22.1, GSTO1 inh 50.4, PREPL inh 43.4 | Fam108b inh conf 18.3
O=c1cc(-c2ccsc2)oc2ccc(-c3ccc4cc[nH]c4c3)cc12	none (no result: PME-1 inh, LYPLA1 counter, LYPLA2 inh, Fam108B counter, GSTO1 inh)
Oc1c(Cl)cc(Cl)cc1CNn1cnnc1	none
CC(=O)Nc1ccc(S(=O)(=O)N(C)CC(=O)Nc2ccc(F)c(F)c2F)cc1	none (no result: Fam108B counter, GSTO1 inh)
COc1ccc(-c2csc(NC(=O)Nc3ccccc3)n2)cc1	PME-1 inh 48.0, Fam108B counter 44.6 | Fam108b inh conf inactive
Oc1ccc(C2Nc3cccc4cccc(c34)N2)c(O)c1	PME-1 inh 63.6, Fam108B counter 66.7 | Fam108b inh conf 44.5 | Fam108b inh 65.0
O=C(NC1=C(Nc2ccc(Cl)cc2)C(=O)c2ccccc2C1=O)c1ccccc1	none
CCOc1ccc2nc(N3C(=O)C(O)=C(C(=O)c4ccco4)C3c3ccco3)sc2c1 (stereo not given)	none (no result: Fam108B counter, GSTO1 inh)
Cc1cccc2cc3c(N)c(C(=O)Nc4ccc(N5CCOCC5)cc4)sc3nc12	Fam108B counter 20 | Fam108b inh conf inactive
O=C1/C(=C/C=C/c2ccco2)SC(=S)N1NS(=O)(=O)c1ccccc1	Fam108B counter 53 | Fam108b inh conf inactive
O=C(NNc1c2ccccc2nc2ccccc12)c1ccc(O)cc1O	PME-1 inh 78, Fam108B counter 25 | Fam108b inh conf inactive
Cn1ccnc1C(=O)c1ccccc1Cl	Fam108B counter 52 | Fam108b inh conf inactive
O=C(c1ccccc1)N1CCOC12CCN(c1ncc(C(F)(F)F)cc1Cl)CC2	none
O=C1CC(N2CCN(c3ccccc3)CC2)C(=O)N1c1cccc(Cl)c1 (stereo not given)	none
COc1cccc(/C=N/NC(=O)c2cc3c(OC)ccc(OC)c3[nH]2)c1O	PME-1 inh 42.2, Fam108B counter 27.4 | Fam108b inh conf inactive
O=C(NCC(=O)N1CCCCCCC1)c1cccc([N+](=O)[O-])c1	none (no result: Fam108B counter, GSTO1 inh)
COc1ccccc1NC(=O)Nc1nc(CC(=O)Nc2ccc(F)c(F)c2)cs1	Fam108B counter 20 | Fam108b inh conf inactive
COc1ccc(C=NNC(=O)c2cc(O)c(O)c(O)c2)cc1COc1ccc(C(=O)OCC(C)C)cc1	none (no result: PME-1 inh, LYPLA1 counter, LYPLA2 inh, Fam108B counter, GSTO1 inh, PREPL inh) | Fam108b inh inactive
O=C(Nc1ccc(-c2csc(Nc3cccc(C(F)(F)F)c3)n2)cc1)c1cc([N+](=O)[O-])cc(C(F)(F)F)c1	Fam108B counter 41.1 | Fam108b inh conf inactive
CC(C)(C)c1ccc2c(c1)C(=O)c1ccccc1C2=O	none
O=C(Nc1ccc(Oc2ccc(NC(=O)Nc3ccccc3Cl)cc2)cc1)Nc1ccccc1Cl	Fam108B counter 58.0 | Fam108b inh conf 58.7 | Fam108b inh inactive
COC(=O)N/N=C\c1cccc(OC(=O)c2cccs2)c1	none
CN(C)/C=C(\c1cnc(Cl)s1)S(=O)(=O)c1ccccc1	none
CC(C)NC(=O)N(C)C[C@H]1Oc2c(NC(=O)c3ccc(-c4nccs4)cc3)cccc2C(=O)N([C@@H](C)CO)C[C@H]1C	none (no result: PME-1 inh, LYPLA1 counter, LYPLA2 inh, Fam108B counter, GSTO1 inh)
CCCC(C(=O)NCCC(C)C)N(Cc1ccccc1)C(=O)c1snc(C(N)=O)c1N (stereo not given)	none
COc1ccc(Nc2nc(N)c(C(=O)c3ccc(F)cc3)s2)cc1	Fam108B counter 49.6 | Fam108b inh conf inactive
COc1ccc2c(Cl)c(C(=O)N/N=C/c3c(C)[nH]c4ccccc34)sc2c1	PME-1 inh 32, Fam108B counter 33 | Fam108b inh conf 21
CC(C)c1ccc(S(=O)(=O)/N=C2/C=C(Sc3ncn[nH]3)C(=O)c3ccccc32)cc1	PME-1 inh 41.5, LYPLA2 inh 36.3, Fam108B counter 57.5, GSTO1 inh 85.1 | Fam108b inh conf 35.5
Cc1c(C(=O)O)sc(S(=O)(=O)N2CCN(C(=O)Cc3ccccc3Cl)CC2)c1C(=O)O	none (no result: Fam108B counter, GSTO1 inh)
CCC(=O)NC(c1ccccc1Cl)c1c(O)ccc2ccccc12 (stereo not given)	PME-1 inh 46.7, Fam108B counter 18.4 | Fam108b inh conf inactive
CCOC(=O)[C@H]1[C@H]2COc3ccc(C)cc3[C@@H]2N2C(=O)c3cc(F)c(F)cc3NC(=O)[C@@]12C	none
COC(=O)c1ccc(COc2ccc(/C=C(\C#N)c3nc4ccccc4[nH]3)cc2OC)o1	Fam108B counter 19 | Fam108b inh conf inactive
O=C(Nc1ccc(-c2csc(Nc3cccc(C(F)(F)F)c3)n2)cc1)c1ccccc1	none
COc1cc2c(cc1NC(=O)Nc1ccccc1)oc1ccccc12	PME-1 inh 30.7, Fam108B counter 33.4 | Fam108b inh conf 42.9 | Fam108b inh 90.0
COc1cc2cc(C(=O)N/N=C/c3ccccc3Cl)[nH]c2cc1OC	Fam108B counter 32.3 | Fam108b inh conf 29.9
Cc1cc(N/N=C/c2ccc(O)c(C)c2O)nc(-c2ccccc2O)n1	PME-1 inh 62, Fam108B counter 43 | Fam108b inh conf inactive
